# In all, about 68,000 compounds went through this assay and about 2,700 (4%) showed an effect of 50% or more. What follows is part of a selection rich in strong results, with near analogues and random picks from the rest.
# Test system: Plasmodium berghei
# Test: Screen against P. berghei liver stage (PbLuc), transformed with Luciferase, at 2uM
# Format: functional, HepG2
# Settings: tested at 2 uM
row,SMILES,INHIBITION [%]
1,CC(Cn1cncn1)NC(=O)NCC(C)(C)c1ccc(F)cc1 (stereo not drawn),38.1
2,COc1ccc(OCc2cc(C(=O)N3CCOCC3)n[nH]2)c(Cl)c1,15.05
3,COc1ccc(CCC(=O)N(C(C)C)C2CCOCC2)cc1,20.76
4,Cc1nc(CN2CCC(O)(c3ccccc3F)CC2)c2ccccn12,15.55
5,CSCC(C)(O)CNc1cccc(F)c1C(C)=O (stereo not drawn),8.75
6,COc1ccccc1C1CCCN1CC(=O)N1CCC(C(N)=O)CC1 (stereo not drawn),50.32
7,COCc1ccccc1C(=O)N1CCCC1Cn1nc(C)cc1C (stereo not drawn),-63.06
8,N[C@H]1CN(Cc2cnc(N3CCCC3)nc2)C[C@@H]1C1CC1,22.18
9,O=C(Nc1ccccc1)C1CN(C(=O)c2cccs2)CC12CCOCC2 (stereo not drawn),-36.65
10,Cn1c(N)nnc1SCc1ccc(Cl)cc1Br,45.82
11,Cc1cccc(CN2C(=O)C[C@H]3[C@@H]2CCN3Cc2cccs2)n1,63.06
12,CC(Cn1cncn1)NC1CCN(Cc2cccc(O)c2)CC1 (stereo not drawn),-6.77
13,COCCNC(=O)N1CCN(C(=O)Cc2ccccc2F)CC1,1.06
14,O=C(c1cscn1)N1C[C@H]2CCCC(OCc3cccnc3)[C@H]2C1 (stereo partly drawn),-16.41
15,COc1ccccc1C(C)(C)NC(=O)Nc1ccc(F)c(C(N)=O)c1,20.21
16,CCCNC(=O)c1cc2c(c3ccccc3n2C)n1C(=O)N(C)C,-15.3
17,Cc1cccc(-c2nc(C)nn2CC(=O)NCC(C)C)c1,-9.49
18,O=C(Nc1cnn(CCN2CCOCC2)c1)c1ccccc1O,-12.48
19,O=C(NCCc1ccccc1)NCC(O)c1cccs1 (stereo not drawn),1.48
20,O=C(Cn1cnc(-c2cccs2)cc1=O)Nc1cccnc1,-8.7
21,CNc1cc(C(=O)N2CCOC(C(=O)NC3CCCC3)C2)ccn1 (stereo not drawn),-5.76

row,SMILES,INHIBITION [%]
1,CN1CCN(C(=O)c2n[nH]c3c2CN(C2CCOCC2)CC3)CC1,36.44
2,CCCN1CCC(c2nc3ccc(NCc4ccccc4)cn3n2)CC1,54.65
3,Cc1nnc2n1CCN(CCOc1ccccc1)C2,-55.52
4,CCC(CC)CN1C[C@@H]2OCCN(Cc3cnn(C)c3)[C@@H]2C1,56.78
5,Cc1ccc(-c2ncc(C(=O)N3CCN4CCCCC4C3)c(O)n2)cc1 (stereo not drawn),60.9
6,COC(=O)[C@@H]1CN(C(=O)Nc2ccccc2)CCN1C(C)=O,-21.22
7,O=C(c1ccc[nH]1)N1CCCC2(CCN(c3ccsc3)C2=O)C1 (stereo not drawn),26.92
8,CN1C[C@@H](NC(=O)c2cc(F)cc(F)c2)C[C@H]1C(=O)NCc1ncc[nH]1,-7.68
9,CCOc1ccc(CNCC(O)c2ccccc2)cc1Cl (stereo not drawn),38.61
10,NC(=O)c1ccc(-c2nc3c(c(=O)[nH]2)CCNC3)cc1,41.78
11,COc1ccc(N(C)C(=O)C2CN(C)CCO2)cc1Cl (stereo not drawn),-18.04
12,CS(=O)(=O)CCN1CCSCC1c1ccc(Cl)cc1 (stereo not drawn),5.28
13,CCC1CCCCN1Cc1ncc(C(C)(C)C)o1 (stereo not drawn),70.27
14,NC(=O)NC1CCN(Cc2ccc3c(c2)CCC3)CC1,30.42
15,CCC(=O)N(CC)CCc1nccs1,36.57
16,O=S(=O)(CCNC1CCc2ncnn2C1)c1ccccc1 (stereo not drawn),11.18
17,NC1CCc2nc(-c3ccncc3)nc(Nc3cccc(F)c3)c2C1 (stereo not drawn),-23.54
18,Cc1cc(N2CCCCC2)c(C#N)c(C)n1,54.44
19,C[C@H](c1ccc(F)cc1)n1c(C2CCN(C)CC2)n[nH]c1=O,72.05
20,Cc1ccc(CNC(C)c2ccc(N3CCN(C)CC3)c(F)c2)o1 (stereo not drawn),14.89
21,CNC(=O)c1n[nH]c2c1C(c1cccc3c1OC(C)(C)C3)CC(=O)N2 (stereo not drawn),48.21

row,SMILES,INHIBITION [%]
1,CCc1nc(C2CCCN2C(=O)c2ccc3c(c2)COC3)no1 (stereo not drawn),16.18
2,COC(=O)C(c1cc(F)ccc1F)N(C)C(=O)c1ccnc(C)n1 (stereo not drawn),-12.91
3,Cc1cccc(CN2CCC3(CC2)NC(=O)C[C@H]3c2cnn(C)c2)n1,14.65
4,CC(C)CNc1cc(-c2c[nH]nc2C2CCN(C(=O)C3CC3)C2)ccn1 (stereo not drawn),13.98
5,COc1ccc(C(=O)N2CCN(c3cc(CCN)nc(C)n3)CC2)cc1,-10.41
6,CN(C)CCN1CCCC12CCN(Cc1nccn1C)CC2,37.75
7,O=C(c1ccc2ccccc2c1)C1CCCN(C(=O)Cn2cncn2)C1 (stereo not drawn),25.9
8,COc1cc(C)c(NC(=O)NCCn2cccc2)cc1OC,74.18
9,Cc1cccc(N2CCN(CCC(=O)NCc3nnc[nH]3)CC2)c1,71.67
10,CCN1Cc2ccccc2CC2(CCN(C(=O)N(C)C)CC2)C1=O,14.94
11,COc1ccc(OC)c(-n2nnnc2SCC2CCCCO2)c1 (stereo not drawn),-10.78
12,Cc1ncsc1CCN(C)C(=O)c1ccc(CN2CCCCC2)cc1,-20.75
13,CC1CN(C(=O)C2(c3ccc(F)cc3F)CCOCC2)CCO1 (stereo not drawn),20.14
14,CCCn1nc(C2CCNCC2)n(Cc2ccccc2)c1=O,26.92
15,Cc1ccc(CN2C[C@@H](OCc3csc(C)n3)[C@H]3COC[C@H]32)s1,9.36
16,Cc1noc(C)c1C(=O)N1Cc2ncn(C)c2C(COCC(C)C)C1 (stereo not drawn),25.92
17,COc1c(CNC2CCN(c3ncccn3)CC2)c(C(C)C)nn1C,-79.53
18,c1cncc(C2CC3(CCN(c4cnccn4)CC3)c3ccccc32)c1 (stereo not drawn),-8.91
19,O=C(Cc1ccc2c(c1)OCO2)N1CCCN(c2nccs2)CC1,79.21
20,CCOc1ccccc1C(CC(=O)Nc1ccccc1)NC(C)=O (stereo not drawn),23.45
21,CN(C(=O)c1cccc(NCc2cccs2)c1)C(C1CC1)C1CC1,29.41

# From ChEMBL document CHEMBL4513216, “Probing the Open Global Health Chemical Diversity Library for Multistage-Active Starting Points for Next-Generation Antimalarials” (ACS Infect Dis, 2020)
